# Compound activity: PubChem, National Center for Advancing Translational Sciences (NCATS)
# In the library only some 2.4% were active in any assay of this set; here they are far more common.
# POLK inh = qHTS for Inhibitors of Polymerase Kappa | 400,000 tested, 0.53% active | DNA polymerase kappa (Homo sapiens), Q9UBT6 | Potency, µM (titrated, usually from 107 µM), hits mostly inhibitors | purified Pol kappa, fluorescent DNA synthesis assay, 10 min
#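 50 nM final substrate added after 15 min RT preincubation of 10 nM Pol kappa with compound; fluorescence read at 0 and 10 min.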
# WRN inhibitor = qHTS for Inhibitors of WRN Helicase; Bifunctional 3'-5' exonuclease/ATP-dependent helicase WRN (Homo sapiens), Q14191; WRN helicase unwinding, fluorescent forked duplex, kinetic; Potency, µM (doses to about 114 µM), actives largely listed as inhibitors; 360,000 tested, 0.46% active; AID 651768, 2012; further: nearly all actives have a fitted effect of over 55% in size
#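 Kinetic fluorescence helicase assay: unwinding of a quenched forked DNA duplex (100 nM final) with 2 mM ATP final raises red fluorescence (525/598 nm). Compounds sat 15 min at room temperature with 20 nM WRN beforehand.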
# FEN1 inh = qHTS Assay for the Inhibitors of Human Flap endonuclease 1 (FEN1); P39748; Recombinant FEN1 flap cleavage, fluorescence, 15 min; Potency, µM (doses to about 114 µM), usual class: inhibitors; 390,000 tested, 0.35% active; further: nearly all actives have a fitted effect of over 65% in size
# Target sequence (P39748 whole entry, looked up): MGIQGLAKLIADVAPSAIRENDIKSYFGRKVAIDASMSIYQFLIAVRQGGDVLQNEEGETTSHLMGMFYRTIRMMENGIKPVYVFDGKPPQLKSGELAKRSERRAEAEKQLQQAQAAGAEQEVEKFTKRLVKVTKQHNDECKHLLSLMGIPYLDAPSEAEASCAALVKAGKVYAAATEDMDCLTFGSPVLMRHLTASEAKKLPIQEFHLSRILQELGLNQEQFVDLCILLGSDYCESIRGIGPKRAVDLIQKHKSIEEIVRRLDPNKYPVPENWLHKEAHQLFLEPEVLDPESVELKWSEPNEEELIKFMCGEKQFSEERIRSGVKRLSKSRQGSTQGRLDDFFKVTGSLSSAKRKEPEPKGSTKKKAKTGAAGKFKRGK
#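 Recombinant FEN1 (10 nM) was preincubated with pin-transferred compounds for 15 min at room temperature, then flap DNA substrate (50 nM final) was added. Plates were read at 0 and 15 min, and normalized concentration–response data were fitted to a four-parameter Hill equation.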
# POLB inh = qHTS Assay for Inhibitors of DNA Polymerase Beta; P06746; Pol beta primer extension/strand displacement, fluorescence kinetic; Potency, µM (highest dose often 114 µM), hits mostly inhibitors; 340,000 tested, 1.3% active; AID 485314, 2010
#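 Curves were derived by four-parameter Hill fits of normalized qHTS data. The kinetic fluorescent primer-extension read was taken at 0 and 10 min after 50 nM substrate, following a 15 min room-temperature preincubation of 10 nM enzyme with compounds.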
# Pol eta inh = qHTS for Inhibitors of Polymerase Eta; Potency, µM (series often up to 114 µM), most hits filed as inhibitors; 390,000 tested, 1.2% active; recombinant Pol eta, fluorescent DNA replication assay; DNA polymerase eta (Homo sapiens), Q9Y253; AID 588591, 2011
#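 Pol eta at 10 nM preincubated with compounds 15 min at room temperature; reaction started with fluorescent substrate (50 nM final) and read kinetically at 0 and 10 min.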
# POLI inh = qHTS for Inhibitors of Polymerase Iota; DNA polymerase iota (Homo sapiens), Q9UNA4; Pol iota fluorescent replication assay, 10 min; Potency, µM (highest dose often 115 µM), hits mostly inhibitors; 390,000 tested, 1% active; AID 588590, 2011
#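 Fluorescent replication assay read twice, at 0 min and 10 min after adding 50 nM (final) substrate. Enzyme (10 nM) and compounds were first incubated 15 min at room temperature; enzyme-free buffer wells were negative controls.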
# Numbers stand for hits; n = inactive; u = inconclusive; x = not tested or not shown; ! = repeats disagree; [ ] = remark or other dose. The call rests on the fitted dose curve; in most records, active means well fitted curve in the direction sought with a large enough effect; inconclusive means small, poorly fitted or top-dose-only effect, or another doubt; inactive means no such curve, though single readings can be large; an effect the other way counts as inactive or inconclusive.
SMILES,POLK inh,WRN inhibitor,FEN1 inh,POLB inh,Pol eta inh,POLI inh
CC1C/C(=C/c2ccco2)C(=O)/C(=C/c2ccco2)C1 (configuration not stated),x,x,x,3.5µM,x,x
Oc1ccc(N=Nc2c(O)ccc3ccccc23)cc1,n,n,n,n,n,n
COc1cc2c(NC3CCN(C)CC3)nc(N3CCCN(C)CC3)nc2cc1OCCCCCCN(C)C,n,x,22µM,x,x,u
Oc1cccc(/C=N/c2c(-c3ccco3)nc3ccccn23)c1,n,n,n,n,n,25µM
Cc1cc(C)c2nc(-c3ccccn3)cc(C(=O)Nc3ccc(S(=O)(=O)Nc4cc(C)on4)cc3)c2c1,u,56µM,u,50µM,28µM,u
CCOC(=O)C1=C(N)Oc2ccc(Br)cc2[C@@H]1[C@@H](C#N)C(=O)OCC,n[19.4 µM],x,x,x,x,x
O=S(=O)(c1ccccc1)n1nc(-c2ccc(Cl)cc2)nc1NCc1ccc(F)cc1,n,x,n,n,n,n
C=CC[n+]1c(/C=C2\C=Cc3cc(C)ccc3N2CC)ccc2ccccc21,u,50.1µM,39.8µM,31.6µM,u,u
COCCCNC(=O)c1ccc2c3c(onc13)-c1ccccc1C2=O,n,22µM,45µM,n,45µM,u
Oc1c(Br)cc(/C=N/n2c(-c3ccccc3)n[nH]c2=S)c(Br)c1O,x,x,x,0.251µM,x,x
[O-][n+]1ccccc1SSc1cccc[n+]1[O-],n,x,x,x,x,x
COC(=O)/C=C1\OCc2cc(C)ccc21,x,n,x,x,x,x
N#C/C(=C\c1cc(Br)c(O)c(Br)c1)c1nc2ccccc2c(=O)[nH]1,n,x,n,n,n,n
CC(=O)Nc1cccc(NC(=O)CSc2nnc(NC(=O)c3ccco3)s2)c1,n,n,n,n,u,n
O=C(Cc1cccs1)N(c1ccccc1)C1C=CS(=O)(=O)C1 (configuration not stated),n,n[11.6 µM],n,u,n,56µM
CCOC(=O)c1c(C)sc(-c2c(-c3cc(C)ccc3C)[nH]c3c2c(=O)n(C)c(=O)n3C)c1O,n,x,n,5.6µM,u,u
COc1ccc(C(=O)N2CCC(C(=O)Nc3ccccc3Cl)CC2)cc1,n,x,n,n,n,n
CCc1ccccc1Nc1ncnc2c1nc1n2CCCC1,n,x,n,n,n,n
CNS(=O)(=O)c1cccc(C(=O)OCC(=O)c2ccc[nH]2)c1,n,n,n,x,44.7µM,39.8µM
COc1ccc(C(=O)O/N=C(\N)c2ccc(Br)cc2)cc1,n,n,n,n,n,n
O=C(N/N=C/c1ccc([N+](=O)[O-])o1)C1CC1,n,n[11.6 µM],n,17.8µM,39.8µM,22.4µM
S=c1[nH]nc(COc2ccccc2)n1/N=C/C=C/c1ccccc1,n,n,n,n,n,n
CC1(Oc2cccc(F)c2)CCN(Cc2ccc(-c3ccccc3)o2)C1 (configuration not stated),x,n,x,x,x,x
Cc1ccc(-n2cc(C(=O)OCc3ccc(F)c(F)c3)c3ccccc3c2=O)cc1,n,x,n,n,n,n
CCC(=O)Nc1ccc(S(=O)(=O)NCc2cccn2Cc2cccc(C)c2)cc1,n,x,n,n,n,89µM
SMILES,POLK inh,WRN inhibitor,FEN1 inh,POLB inh,Pol eta inh,POLI inh
O=c1[nH]c(/C=C\c2ccc(O)c(Cl)c2)nc(O)c1[N+](=O)[O-],n,n,n,n,n,u
COc1ccccc1N(Cc1cc2cccc(C)c2[nH]c1=O)C(=O)c1cccc(Cl)c1,n,x,n,n,n,n
CCCC1NC(=O)c2cccnc2-n2c1nc1ccc(C)cc1c2=O (configuration not stated),x,n,x,x,n,x
Cc1nc2ccc(C(=O)N/N=C/c3ccccc3O)cc2[nH]1,n,n,n,20µM,n,u
CC[C@H](C)[C@H](NC(=O)[C@H](Cc1ccc(O)cc1)NC(=O)[C@H](CCCNC(=N)N)NC(=O)[C@H](CCCNC(=N)N)NC(=O)[C@H](CC(C)C)NC(=O)[C@H](CC(=O)O)NC(=O)[C@H](C)NC(=O)[C@H](C)NC(=O)[C@H](Cc1ccc(O)cc1)NC(=O)[C@H](CCC(N)=O)NC(=O)[C@H](C)NC(=O)[C@H](CCSC)NC(=O)[C@H](CCC(N)=O)NC(=O)[C@H](CCC(=O)O)NC(=O)[C@@H]1CCCN1C(=O)[C@@H](NC(=O)[C@H](C)NC(=O)[C@H](CC(N)=O)NC(=O)[C@H](CC(=O)O)NC(=O)CNC(=O)[C@@H]1CCCN1C(=O)[C@H](Cc1ccc(O)cc1)NC(=O)[C@@H](NC(=O)[C@@H]1CCCN1C(=O)[C@H](CCC(=O)O)NC(=O)[C@H](CC(C)C)NC(=O)[C@@H]1CCCN1C(=O)[C@H](C)N)C(C)C)[C@@H](C)O)C(=O)N[C@@H](CC(N)=O)C(=O)N[C@@H](CCSC)C(=O)N[C@@H](CC(C)C)C(=O)N[C@H](C(=O)N[C@@H](CCCNC(=N)N)C(=O)N1CCC[C@H]1C(=O)N[C@@H](CCCNC(=N)N)C(=O)N[C@@H](Cc1ccc(O)cc1)C(N)=O)[C@@H](C)O,n,x,x,x,x,x
Cc1ccc(Cl)cc1N1CCN(C(=O)C2CCN(S(=O)(=O)c3cn(C)cn3)CC2)CC1,n,x,n,n,n,n
CC(=O)Oc1ccc(C(=O)Nc2cccc(C(=O)NC(C)(C)C)c2)cc1,n,n,n,n,n,n
CCOC(=O)c1cc(-c2ccco2)nc2c1c(C)nn2-c1cccc(Cl)c1,n,n,n,28.2µM,u,n
COc1ccccc1CCn1c(=O)c(-c2ccc(Cl)cc2)nc2cncnc21,n,x,x,x,x,x
CCCCNC(=O)c1nn(C)c2c1CSc1ccccc1-2,n,x,n,n,n,n
O=c1c2ccccc2sn1-c1cccc(Cl)c1,x,n,x,x,n,x
Cc1ccc(C(=O)N/N=C\C2CC=CCC2)cc1[N+](=O)[O-] (configuration not stated),n,n,n,n,89µM,n
Cc1cc(=O)n(C2CCS(=O)(=O)C2)[nH]1 (configuration not stated),n,n,n,n,n,4.47µM
CCOc1cc(/C=C2\SC(=S)N(NS(=O)(=O)c3ccccc3)C2=O)ccc1O,n,56µM,n,n,n,u
